Our source for the normalized growth values is PubChem BioAssay AID1159580 (chemical genetic matrix, 2015).

The test can be described thus: chemical genetic growth profiling, strain panel (AID 1159580).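 Further: tested at 20 µM; growth read once vehicle control cultures reached saturation at 30 °C; 1 = growth at the plate median or of vehicle wells; lower values mean less growth of the strain.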 The conditions noted are these: S. cerevisiae deletion strains, growth OD.
The mark [1] stands for this setting: locus YHR030C, strain SLT2, active compounds read low.
Setting [2] is: locus YHR079C, strain IRE1, active compounds read low.
Where [3] appears, read: locus YJL095W, strain BCK1, active compounds read low.
The mark [4] stands for this setting: locus YJR066W, strain TOR1, active compounds read low.
Setting [5] is: locus YLR113W, strain HOG1, active compounds read low.
The mark [6] stands for this setting: locus YNL183C, strain NPR1, active compounds read low.
[7] abbreviates: locus YOR231W, strain MKK1, active compounds read low.
[8] abbreviates: locus YPL256C, strain CLN2, active compounds read low.
Where [9] appears, read: locus YAL013W, strain DEP1, active compounds read low.
Setting [10] is: locus YDR150W, strain NUM1, active compounds read low.
[11] abbreviates: locus YGR078C, strain PAC10, active compounds read low.
[12] abbreviates: locus YJR075W, strain HOC1, active compounds read low.
Where [13] appears, read: locus YNL153C, strain GIM3, active compounds read low.
The mark [14] stands for this setting: locus YNL322C, strain KRE1, active compounds read low.
The mark [15] stands for this setting: locus YPL055C, strain LGE1, active compounds read low.

About 2,000 (36%) of roughly 5,500 compounds were called active. Another 18% or so got no clear call; they are omitted. The list shows a part of the results. Unmarked numbers belong to inactive results. No stated cut-off is given here; in the data, active means normalized growth mostly below about 0.91 (no sharp cut-off); inconclusive means no clear call, values can overlap the other calls; inactive means mostly above about 0.92.

With `COc1ccc(C(C)=O)c(OC)c1`, the normalized growth was 0.954 under setting [1]; 0.952 under setting [2]; 0.965 under setting [3]; 0.953 under setting [4]; 0.948 under setting [5]; 0.895 under setting [6]. For the same compound, the normalized growth was 0.934 under setting [7] and 0.909 under setting [8].
For the compound `COc1cc(C(O)C(=O)O)ccc1O` (stereo not given), the normalized growth was 0.996 under setting [9]; 0.984 (locus YAL040C, strain CLN3, active compounds read low); 0.994 (locus YCL061C, strain MRC1 (second series), active compounds read low); 0.994 under setting [10]; 1.01 (locus YDR363W, strain ESC2, active compounds read low); 1.03 (locus YER002W, strain NOP16, active compounds read low). For the same compound, the normalized growth runs as follows: under setting [11], 1; under setting [12], 0.991; (locus YMR307W, strain GAS1, active compounds read low) 0.989; (locus YNL128W, strain TEP1, active compounds read low) 0.986; under setting [13], 1.01; (locus YNL175C, strain NOP13, active compounds read low) 0.992. Besides, the normalized growth by setting is: (locus YNL197C, strain WHI3, active compounds read low) 1.01; (locus YNL224C, strain SQS1, active compounds read low) 1.02; under setting [14], 0.998; (locus YOR083W, strain WHI5 (second series), active compounds read low) 1.01; under setting [15], 1.01.
On to `COc1ccc(OC)c(C(=O)c2cc(OC)c(OC)c(OC)c2)c1`, for which the normalized growth under setting [9] was 0.999; the normalized growth (locus YBR229C, strain ROT2, active compounds read low) was 1.02; the normalized growth (locus YDL101C, strain DUN1, active compounds read low) was 1; the normalized growth under setting [10] was 1.01; the normalized growth (locus YEL061C, strain CIN8, active compounds read low) is 1.05; the normalized growth under setting [11] was 1. Further, the normalized growth was 0.93 under setting [1]; 1.06 (locus YHR087W, strain rtc3, active compounds read low); 1.01 (locus YJL187C, strain SWE1, active compounds read low); 1.02 (locus YJR043C, strain POL32, active compounds read low); 1.03 under setting [12]; 1.03 (locus YKL190W, strain CNB1, active compounds read low). Moreover, the normalized growth is, setting by setting: (locus YLR039C, strain RIC1, active compounds read low) 0.753 (active); (locus YLR058C, strain SHM2 (second series), active compounds read low) 1.01; (locus YLR085C, strain ARP6, active compounds read low) 0.999; (locus YLR262C, strain YPT6, active compounds read low) 0.69 (active); (locus YML094W, strain GIM5, active compounds read low) 0.982; (locus YMR219W, strain ESC1, active compounds read low) 1.01. Moreover, the normalized growth was 1.01 (locus YMR263W, strain SAP30, active compounds read low); 1.01 under setting [13]; 1.01 (locus YNL298W, strain CLA4 (second series), active compounds read low); 0.995 under setting [14]; 1.01 (locus YNR030W, strain Alg12, active compounds read low); 0.973 (locus YOL006C, strain TOP1, active compounds read low). The normalized growth by setting is: under setting [15], 1.01; (locus YPL241C, strain CIN2, active compounds read low) 0.986; (locus YPR135W, strain CTF4, active compounds read low) 1.06.
With `COc1ccc(C(C)=O)c(O)c1`, the normalized growth is 0.966 under setting [1]; 0.965 under setting [2]; 0.968 under setting [3]; 0.905 under setting [4]; 0.96 under setting [5]; 0.892 under setting [6]. Also, the normalized growth by setting is: under setting [7], 0.968; under setting [8], 0.957.
